# Data published in PubChem BioAssay (NCI).
# Compounds without any hit were thinned out: in the full panel of roughly 79,000, 15% have a hit. A number with no mark means an inactive call. Active and inactive are the calls of the source. Cut-off read from the data, not from the text of the source: active = growth inhibition above about 70%; inactive = the rest.
# What was measured:
# [1] = NCI Yeast Anticancer Drug Screen. Data for the rad52 strain (AID 147);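 note: 0% = growth of vehicle-treated control cultures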; details: S. cerevisiae rad52 mutant growth inhibition, stronger effect = higher value
# Summary of the method: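 Screen used a yeast mutant impaired in DNA repair. After compound exposure, growth was measured. Values reflect inhibition compared with vehicle-treated cells.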
# [2] = NCI Yeast Anticancer Drug Screen. Data for the wt1 strain (AID 149);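 note: 0% = growth of vehicle-treated wt1 cultures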; details: S. cerevisiae wt1 strain (SPY 50644) growth inhibition, stronger effect = higher value
# Summary of the method: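 wt1 yeast, compound-treated; % growth inhibition vs vehicle control.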
# [3] = NCI Yeast Anticancer Drug Screen. Data for the rad50EPP+ strain (AID 151);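 note: 0% = growth of vehicle-treated control cultures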; details: S. cerevisiae rad50 mutant strain, stronger effect = higher value
# Summary of the method: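 Exposing the rad50EPP+ strain to each compound, growth was compared with vehicle-only cultures to give inhibition.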
# [4] = NCI Yeast Anticancer Drug Screen. Data for the mgt1 strain (AID 153); details: S. cerevisiae mgt1 mutant growth inhibition, stronger effect = higher value
# Summary of the method: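 Genetically defined yeast (mgt1) treated with compound; inhibition of growth expressed against vehicle-treated controls.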
# [5] = NCI Yeast Anticancer Drug Screen. Data for the rad50 strain (AID 155);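 note: 0% = growth of vehicle-only cultures of the same strain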; details: S. cerevisiae rad50 strain growth inhibition, stronger effect = higher value
# Summary of the method: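 Genetically altered yeast (DNA repair pathway); compound treatment; growth inhibition vs vehicle ctrl.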
# [6] = NCI Yeast Anticancer Drug Screen. Data for the mec2-1 strain (AID 157); details: S. cerevisiae mec2-1 strain, stronger effect = higher value
# Summary of the method: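 Readout is yeast growth inhibition, normalised to vehicle-treated controls, in the mec2-1 strain exposed to compound.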
# [7] = NCI Yeast Anticancer Drug Screen. Data for the rad14 strain (AID 159);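 note: 0% = growth of vehicle-treated control cultures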; details: S. cerevisiae rad14 strain growth inhibition, stronger effect = higher value
# Summary of the method: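 Test compounds were applied to a repair-deficient yeast strain. Its growth was then compared with that of cultures given vehicle alone, and inhibition was expressed relative to those controls.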
# [8] = NCI Yeast Anticancer Drug Screen. Data for the sgs1 mgt1 strain (AID 161);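 note: 0% = growth of cultures given vehicle only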; details: S. cerevisiae sgs1 mgt1 strain, stronger effect = higher value
# Summary of the method: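 Compounds are added to genetically altered yeast, and growth is compared with cultures given vehicle alone to give percent inhibition.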
# [9] = NCI Yeast Anticancer Drug Screen. Data for the CLN2oe strain (AID 163);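 note: 0% = growth of vehicle-only control cultures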; details: S. cerevisiae CLN2oe strain, stronger effect = higher value
# Summary of the method: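 Values reflect how much compound exposure reduced yeast growth, referenced to vehicle-exposed cells. Assay organism is a strain with a defined genetic change affecting cell-cycle control.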
# [10] = NCI Yeast Anticancer Drug Screen. Data for the cln2 rad14 strain (AID 165);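 note: 0% = growth equal to vehicle treated cultures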; details: S. cerevisiae cln2 rad14 strain, stronger effect = higher value
# Summary of the method: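 Relative to vehicle controls, growth inhibition of compound-treated cln2 rad14 yeast was recorded.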
# [11] = NCI Yeast Anticancer Drug Screen. Data for the bub3 strain (AID 167); details: S. cerevisiae bub3 mutant strain, stronger effect = higher value
# Summary of the method: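 Yeast carrying a defined mutation is treated with each compound, and growth is compared with that of vehicle-exposed cells to give inhibition.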
# [12] = NCI Yeast Anticancer Drug Screen. Data for the wt2 strain (AID 169);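 note: 0% = growth of vehicle-treated yeast cultures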; details: S. cerevisiae wt2 strain growth inhibition, stronger effect = higher value
# Summary of the method: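 Values express reduction in yeast growth under compound treatment, referenced to vehicle-treated cells.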
# [13] = NCI Yeast Anticancer Drug Screen. Data for the mlh1 strain (AID 171);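 note: 0% = growth of vehicle-treated control cultures of the same strain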; details: S. cerevisiae mlh1 strain growth inhibition, stronger effect = higher value
# Summary of the method: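 Steps: expose the defined-mutant yeast strain to compound; expose a parallel culture to vehicle; measure growth; express compound effect as inhibition relative to the vehicle culture.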
# [14] = NCI Yeast Anticancer Drug Screen. Data for the sgs1 strain (AID 173);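 note: 0% = growth of vehicle-only control cultures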; details: S. cerevisiae sgs1 mutant, stronger effect = higher value
# Summary of the method: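 Treat defined-mutant yeast with compound; measure growth; calculate inhibition relative to vehicle-treated cells.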
# [15] = NCI Yeast Anticancer Drug Screen. Data for the mlh1 rad18 strain (AID 175); details: S. cerevisiae mlh1 rad18 strain growth inhibition, stronger effect = higher value
# Summary of the method: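 Test agents were incubated with a yeast strain of defined genotype (DNA damage repair defect). Inhibition of growth was derived by comparison with vehicle-exposed cultures.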
# [16] = NCI Yeast Anticancer Drug Screen. Data for the rad18 strain (AID 177); details: S. cerevisiae rad18 mutant growth inhibition, stronger effect = higher value
# Summary of the method: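 A genetically defined yeast mutant impaired in DNA damage repair was treated with test compounds, then its growth was measured against cultures receiving vehicle alone.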
# [17] = at 5.0 µM (retest, dose inferred, filed as 0.5)
# [18] = at 50.0 µM (retest, dose inferred, filed as 5.0)
smiles,measurement,setting,value
O=c1oc2ccccc2c(O)c1C(c1ccc2ccccc2c1)c1c(O)c2ccccc2oc1=O,growth inhibition,[1]; at 1.2 µM,-8%
same,growth inhibition,[1]; at 3.7 µM,12%
same,growth inhibition,[1]; at 11.0 µM,21%
same,growth inhibition,[1]; at 33.0 µM,64%
same,growth inhibition,[1]; at 100.0 µM,97% (active)
same,growth inhibition,[2]; at 1.2 µM,-10%
same,growth inhibition,[2]; at 3.7 µM,4%
same,growth inhibition,[2]; at 11.0 µM,1%
same,growth inhibition,[2]; at 33.0 µM,50%
same,growth inhibition,[2]; at 100.0 µM,98% (active)
same,growth inhibition,[3]; at 1.2 µM,6%
same,growth inhibition,[3]; at 3.7 µM,41%
same,growth inhibition,[3]; at 11.0 µM,51%
same,growth inhibition,[3]; at 33.0 µM,50%
same,growth inhibition,[3]; at 100.0 µM,46%
same,growth inhibition,[4]; at 1.2 µM,17%
same,growth inhibition,[4]; at 3.7 µM,17%
same,growth inhibition,[4]; at 11.0 µM,33%
same,growth inhibition,[4]; at 33.0 µM,83% (active)
same,growth inhibition,[4]; at 100.0 µM,98% (active)
same,growth inhibition,[5]; at 1.2 µM,12%
same,growth inhibition,[5]; at 3.7 µM,10%
same,growth inhibition,[5]; [17],47%
same,growth inhibition,[5]; at 11.0 µM,17%
same,growth inhibition,[5]; at 33.0 µM,58%
same,growth inhibition,[5]; [18],93% (active)
same,growth inhibition,[5]; at 50.0 µM,73.7% (active)
same,growth inhibition,[5]; at 100.0 µM,97% (active)
same,growth inhibition,[6]; at 1.2 µM,10%
same,growth inhibition,[6]; at 3.7 µM,15%
same,growth inhibition,[6]; [17],17%
same,growth inhibition,[6]; at 11.0 µM,31%
same,growth inhibition,[6]; at 33.0 µM,76% (active)
same,growth inhibition,[6]; [18],78% (active)
same,growth inhibition,[6]; at 50.0 µM,86.5% (active)
same,growth inhibition,[6]; at 100.0 µM,98% (active)
same,growth inhibition,[7]; at 1.2 µM,12%
same,growth inhibition,[7]; at 3.7 µM,21%
same,growth inhibition,[7]; at 11.0 µM,26%
same,growth inhibition,[7]; at 33.0 µM,66%
same,growth inhibition,[7]; at 100.0 µM,99% (active)
same,growth inhibition,[8]; [17],-24%
same,growth inhibition,[8]; [18],92% (active)
same,growth inhibition,[8]; at 50.0 µM,46.1%
same,growth inhibition,[9]; at 1.2 µM,7%
same,growth inhibition,[9]; at 3.7 µM,21%
same,growth inhibition,[9]; at 11.0 µM,27%
same,growth inhibition,[9]; at 33.0 µM,78% (active)
same,growth inhibition,[9]; at 100.0 µM,97% (active)
same,growth inhibition,[10]; [17],19%
same,growth inhibition,[10]; [18],96% (active)
same,growth inhibition,[10]; at 50.0 µM,40.2%
same,growth inhibition,[11]; at 1.2 µM,8%
same,growth inhibition,[11]; at 3.7 µM,-8%
same,growth inhibition,[11]; [17],10%
same,growth inhibition,[11]; at 11.0 µM,22%
same,growth inhibition,[11]; at 33.0 µM,55%
same,growth inhibition,[11]; [18],93% (active)
same,growth inhibition,[11]; at 50.0 µM,28.4%
same,growth inhibition,[11]; at 100.0 µM,97% (active)
same,growth inhibition,[12]; at 1.2 µM,-25%
same,growth inhibition,[12]; at 3.7 µM,-21%
same,growth inhibition,[12]; at 11.0 µM,38%
same,growth inhibition,[12]; at 33.0 µM,97% (active)
same,growth inhibition,[12]; at 100.0 µM,94% (active)
same,growth inhibition,[13]; at 1.2 µM,-1%
same,growth inhibition,[13]; at 3.7 µM,20%
same,growth inhibition,[13]; at 11.0 µM,33%
same,growth inhibition,[13]; at 33.0 µM,75% (active)
same,growth inhibition,[13]; at 100.0 µM,99% (active)
same,growth inhibition,[14]; at 1.2 µM,27%
same,growth inhibition,[14]; at 3.7 µM,30%
same,growth inhibition,[14]; at 11.0 µM,36%
same,growth inhibition,[14]; at 33.0 µM,73% (active)
same,growth inhibition,[14]; at 100.0 µM,98% (active)
same,growth inhibition,[15]; [17],12%
same,growth inhibition,[15]; [18],40%
same,growth inhibition,[15]; at 50.0 µM,80% (active)
same,growth inhibition,[16]; at 1.2 µM,10%
same,growth inhibition,[16]; at 3.7 µM,7%
same,growth inhibition,[16]; at 11.0 µM,33%
same,growth inhibition,[16]; at 33.0 µM,55%
same,growth inhibition,[16]; at 100.0 µM,98% (active)
